SMILES strings stand for the structures. Potency and affinity values are given separately. Active and inactive are the calls of the source.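 Rule for the calls: active = cell killing, meaning signal decrease, with fitted half-maximal dose at or below ten times the top valid tested dose; inconclusive = poor fit, or flat curve with 30 to 70% signal loss; inactive = the rest.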

A short description of the test: HeLa cell cytotoxicity, dose response, cytotoxicity control for MITF activator project, CellTiter-Glo luminescence, cherry-pick samples (AID 540259). Conditions: HeLa viability, CellTiter-Glo ATP luminescence, 24 h; series mostly up to 35 µM.
`COC(=O)c1ccc(Nc2ncnc3sccc23)cc1`: the call was inactive.
Then `O=C(CC(Nc1ccccc1)C(=O)O)c1ccccc1` (configuration not stated), with “inactive”; and `COc1ccc(C(=O)Nc2cc3c4c(c2)CC(=O)N4CCC3)c(OC)c1`, with “inactive”; and `O=C(NC1CCCCCC1)c1cc2c(=O)n3ccccc3nc2s1`, with “inactive”.
Then `CCc1nc2oc3ccccc3c(=O)c2cc1C(=O)OC`, with “inactive”.
With `Nc1ccc(Oc2cc(N)cc(Oc3ccccc3)c2)cc1`, the call was inactive.
In the case of `O=C(N=C1N=C2C=CC=CN2Cc2ccccc21)c1ccc(S(=O)(=O)N2CCCC2)cc1`, the molecule was called inactive.
In the case of `Cc1ccc(CONC(=O)c2ccc(C)cc2)cc1` it was “inactive”.
With `CC(C)c1ccc(NC(=O)Cn2ncc3ccccc32)cc1`, the call was inactive.
Then `CCC(=O)c1ccc(OCc2ccccc2)c(OC)c1`, with “inactive”.
In the case of `O=c1c2ccccc2oc2cc(NCCCn3ccnc3)ccc12` it was “inactive”; in that of `Cc1ccc(C2=NN(S(C)(=O)=O)C(c3cccs3)C2)cc1` (configuration not stated), “inactive”.
Take `CCc1ccc(OC(=O)Nc2ccccc2)cc1`: the molecule was classed as inactive.
In the case of `Cc1ccn2cc(-c3cccc(NS(C)(=O)=O)c3)nc2c1` it was “inactive”; in that of `Nc1nonc1-n1nnc(C(=O)N/N=C/c2ccc(OCc3ccccc3F)cc2)c1CN1CCCCC1`, “inactive”; in that of `COc1ccc(/C(N)=N/OC(=O)c2cccs2)cc1OC`, “inactive”.
On to `CC(=O)c1sc(NC(=O)c2ccccc2F)nc1-c1ccccc1`, for which the molecule was classed as inactive.
Then `Cc1ccc(Nc2nc(CSc3n[nH]c(N)n3)cs2)cc1`, with “inactive”; and `COCc1nn2c(N)c(-c3ccccc3)cnc2c1-c1ccccc1`, with “inactive”; and `O=c1c2c(nc3cc(-c4ccc(Br)cc4)[nH]n13)CCCC2`, with “inactive”.
Consider `Cc1ccc(/C=N/Nc2ccc(Cl)nn2)cc1`, for which the result was inactive.
In the case of `COc1ccc(/C=C2\SC(=O)N(CCNC(=O)C3CC4C=CC3C4)C2=O)cc1` (configuration not stated) it was “inactive”; in that of `Cn1c2ccccc2c(=O)c2cc(C#Cc3ccccn3)ccc21`, “inactive”.
`CCn1cnc2cc(NCc3ccccc3Cl)ccc21`: the result was inactive.
In the case of `Cc1ccc2cc(NC(=O)c3ccccc3C)ccc2n1` it was “inactive”.
Then `COc1ccc(NC(=O)C2Cc3ccccc3O/C2=N\O)cc1` (configuration not stated), with “inactive”; and `CC(C)(C)C(=O)c1sc(Nc2ccccc2)nc1N`, with “inactive”.
On to `FC(F)(F)c1ccnc(Oc2ccc(C3=NCCS3)cc2)c1`, for which the call was inactive.
Then `COc1ccccc1NC(=O)Nc1nc2ccc(S(N)(=O)=O)cc2s1`, with “inactive”; and `O=C(Nc1ccc2c(c1)OCO2)c1cc(-c2ccccc2Cl)on1`, with “inactive”; and `Cc1cccc(-c2nc(C#N)c(NC3CCCCC3)o2)c1`, with “inactive”.
In the case of `Cn1c(SCc2c(F)cccc2Cl)nnc1-c1cnccn1` it was “inactive”; in that of `CCN1CCN(c2ccc(NC(=O)c3cccc(F)c3)cc2Cl)CC1`, “inactive”; in that of `CCN(CC)c1ccc(-c2nc3cnccc3n2C)cc1`, “inactive”.
In the case of `Cn1cc(Br)c(C(=O)N/N=C/c2cc3c(cc2Cl)OCO3)n1` it was “inactive”; in that of `Cc1ccc(-c2csc(C(C#N)=C3CCCC3)n2)cc1`, “inactive”.
For `CC(C)(C)N1C(=O)c2ccc(C(=O)Nc3nccs3)cc2C1=O`, the outcome was inactive.

The values are drawn from PubChem BioAssay AID540259 (Broad Institute, 2011).
